Records with an inconclusive call do not appear. Active and inactive are the calls of the source. The call rests on the fitted dose curve; in most records, active means well fitted curve in the direction sought with a large enough effect; inconclusive means small, poorly fitted or top-dose-only effect, or another doubt; inactive means no such curve, though single readings can be large or run the other way.
These compounds were tested against Protein phosphatase 1D (Homo sapiens) (UniProt O15297) (assay: Rhodamine-PBP qHTS Assay for Modulators of WT P53-Induced Phosphatase 1 (WIP1) (AID 1347425)). Details: recombinant WIP1, Rhodamine-PBP phosphate fluorescence, real-time; series mostly up to 57.5 µM.
Protein phosphatase 1D (Homo sapiens), sequence (O15297 whole entry, looked up): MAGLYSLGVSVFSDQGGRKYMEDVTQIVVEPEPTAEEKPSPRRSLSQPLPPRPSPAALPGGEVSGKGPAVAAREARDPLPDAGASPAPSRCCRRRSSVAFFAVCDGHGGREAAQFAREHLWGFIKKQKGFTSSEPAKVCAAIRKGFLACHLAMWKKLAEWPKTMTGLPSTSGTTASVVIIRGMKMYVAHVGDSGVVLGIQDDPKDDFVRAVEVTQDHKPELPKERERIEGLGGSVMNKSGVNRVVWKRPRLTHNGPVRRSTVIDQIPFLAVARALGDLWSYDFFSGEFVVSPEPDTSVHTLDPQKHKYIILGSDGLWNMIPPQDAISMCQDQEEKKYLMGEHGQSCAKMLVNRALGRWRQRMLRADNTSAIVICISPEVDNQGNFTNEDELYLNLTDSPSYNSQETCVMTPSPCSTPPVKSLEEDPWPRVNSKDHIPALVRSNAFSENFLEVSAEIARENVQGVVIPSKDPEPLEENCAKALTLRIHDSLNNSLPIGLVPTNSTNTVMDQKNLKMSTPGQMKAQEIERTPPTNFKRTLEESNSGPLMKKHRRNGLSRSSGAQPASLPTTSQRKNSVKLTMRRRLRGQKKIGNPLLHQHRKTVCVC
Excerpt: Assay Provider (PI): Nathan Coussens Ph.D.
National Center for Advancing Translational Sciences (NCATS), Rockville, MD
National Institute of Health (NIH), Bethesda, Maryland
WT P53-Induced Phosphatase 1 (WIP1) is a member of the magnesium-dependent serine/threonine protein phosphatase (PPM) family and is induced by P53 in response to DNA damage. In several human cancers, the WIP1 protein is overexpressed, which is generally associated with a worse prognosis. Although WIP1 is an attractive therapeutic target, no potent, selective, and bioactive small-molecule modulator with favorable pharmacokinetics has been reported. Phosphatase enzymes are among the most challenging targets for small molecules because of the difficulty of achieving both modulator selectivity and bioavailability. Another major obstacle has been the availability of robust and physiologically relevant phosphatase assays that are suitable for high-throughput screening.
Here, we describe two orthogonal biochemical WIP1 activity assays that utilize phosphopeptides from native WIP1 substrates. We optimized a RapidFire MS assay to quantify the enzymatically dephosphorylated peptide reaction product in a 384-well format. Additionally, a redshifted Rhodamine-PBP fluorescence assay was optimized in a 1,536-well format to enable real-time WIP1 activity measurements through the detection of the orthogonal reaction product, Pi. We validated these two optimized assays by quantitative high-throughput screening against the National Center for Advancing Translational Sciences (NCATS) Pharmaceutical Collection and used secondary assays to confirm and evaluate inhibitors identified in the primary screen.
SEQUENCE No. (e.g., 1, 2, 3, etc.); […] (e.g., Cells, Incubation, Reagent, etc.); VALUE; DESCRIPTION
1; Reagent; 3 uL; WIP1 (6.7 nM), Rh-PBP (13.3 uM), columns 1-48
3; Library Compounds; 23 nL; NCATS Pharmaceutical Collection, column 5-48
4; Control Compounds; DMSO in column 2, GSK2830371 (57.5 uM, final) in 3-fold serial dilutions in column 3, GSK2830371 (1.15 uM, final) in column 4
5; Time; 1 hr; incubation
6; Detection; fluorescence (f0); ViewLux, excitation filter = 525 nm, emission filter = 598 nm
7; Reagent; 1 uL; VEPP-pS-QETFS (40 uM), columns 2-48
8; Detection; fluorescence (f1); ViewLux, excitation filter = 525 nm, emission filter = 598 nm
NOTES (numbers refer to sequence above)
1 & 2; Black medium binding Greiner 1536-well plates (# 789176-F); assay buffer: 50 mM Tris-HCl pH 7.5, 30 mM MgCl2, 1mM TCEP, 0.1 mM EGTA, 75 ug/mL BSA; dispensed with a BioRaptr liquid handler (Beckman Coulter).
3 & 4; Kalypsys pintool (equipped with 1536 pinhead, Wako USA) transfer. Tip wash sequence: DMSO, methanol, 3 sec vacuum dry.
5; Room temperature incubation.
7; VEPPL-pS-QETFS in assay buffer dispensed with a BioRaptr; final reaction conditions: 5 nM WIP1, 10 uM VEPPL-pS-QETFS, 10 uM Rh-PBP, 50 mM Tris-HCl pH 7.5, 30 mM MgCl2, 1 mM TCEP, 0.1 mM EGTA, 75 ug/mL BSA.
8; Measurement taken at 1 min intervals for 11 min. Delta readout = f1 - f0.

Row | Structure (SMILES) | outcome
1 | Clc1ccc(Cn2c(CN3CCCC3)nc3ccccc32)cc1 | inactive
2 | CC[C@]1(O)C[C@@H]2CN(CCc3c([nH]c4ccccc34)[C@@](C(=O)OC)(c3cc4c(cc3OC)N(C)[C@H]3[C@@](O)(C(=O)OC)[C@H](OC(C)=O)[C@]5(CC)C=CCN6CC[C@]43[C@@H]65)C2)C1 | inactive
3 | CCn1cc(C(=O)O)c(=O)c2ccc(C)nc21 | inactive
4 | O=C1NC(=O)C(c2ccccc2)(c2ccccc2)N1 | inactive
5 | C[C@@H](O)[C@H]1C(=O)N2C(C(=O)O)=C(S[C@@H]3CN[C@H](C(=O)N(C)C)C3)[C@H](C)[C@H]12 | inactive
6 | CN(C)CCC(c1ccccc1)c1ccccn1 (stereo not given) | inactive
7 | N#C[C@H]1C[C@H]2C[C@@H]2N1C(=O)[C@@H](N)C12CC3CC(CC(O)(C3)C1)C2 | inactive
8 | COc1ccccc1N1CCN(CCCNc2cc(=O)n(C)c(=O)n2C)CC1 | inactive
9 | O=C1NCC2(CCN(CCc3ccccc3)CC2)O1 | inactive
10 | O=C(O)CCc1nc(-c2ccccc2)c(-c2ccccc2)o1 | inactive
11 | OC[C@@H](O)[C@H](O)[C@H](O)[C@@H](O)CO | inactive
12 | CC(C)(C)c1ccc(C(O)CCCN2CCC(C(O)(c3ccccc3)c3ccccc3)CC2)cc1 (stereo not given) | inactive
13 | CCN1CCC[C@H]1CNC(=O)c1cc(S(N)(=O)=O)ccc1OC | inactive
14 | CC(=O)N[C@@H](CS)C(=O)O | inactive
15 | NCCS | inactive
16 | CC/C(=C(\c1ccccc1)c1ccc(OCCN(C)C)cc1)c1ccccc1 | inactive
17 | CCN(CC)CCNC(=O)c1ccc(N)cc1 | inactive
18 | O=C(O)Cc1cccc2ccccc12 | inactive
19 | CC1=C(/C=C/C(C)=C/C=C/C(C)=C/C(=O)Nc2ccc(O)cc2)C(C)(C)CCC1 | inactive
20 | COC(=O)[C@@H]1[C@H]2C[C@H]3c4[nH]c5ccccc5c4CCN3C[C@@H]2CC[C@@H]1O | inactive

Row | Structure (SMILES) | outcome
21 | Cc1cccc(C)c1OCC(C)N (stereo not given) | inactive
22 | CC(C)OC(=O)C(C)(C)Oc1ccc(C(=O)c2ccc(Cl)cc2)cc1 | inactive
23 | COC[C@@H](c1ccc(C(F)(F)F)cc1)N1CCN(C2(C)CCN(C(=O)c3c(C)ncnc3C)CC2)C[C@H]1C | inactive
24 | O=C(NCCN1CCOCC1)c1ccc(Cl)cc1 | inactive
25 | CCCNC(=O)NS(=O)(=O)c1ccc(Cl)cc1 | inactive
26 | CC(=O)Oc1cc2c(s1)CCN(C(C(=O)C1CC1)c1ccccc1F)C2 (stereo not given) | inactive
27 | C[N+](C)(C)CC(=O)O | inactive
28 | COc1ccc2cccc(CCNC(C)=O)c2c1 | inactive
29 | COc1cc2ncnc(Nc3ccc(F)c(Cl)c3)c2cc1OCCCN1CCOCC1 | inactive
30 | CC(C)NCC(O)COc1cccc2[nH]ccc12 (stereo not given) | inactive
31 | C[N+](C)(C)CCCCCC[N+](C)(C)C | inactive
32 | O=c1[nH]cnc2c1ncn2[C@H]1CC[C@@H](CO)O1 | inactive
33 | CC(=O)c1ccc(S(=O)(=O)NC(=O)NC2CCCCC2)cc1 | inactive
34 | CN1C[C@H]2c3ccccc3Oc3ccc(Cl)cc3[C@@H]2C1 | inactive
35 | O=C(O)c1cc(-c2ccccc2)nc2ccccc12 | inactive
36 | CC(=O)CCCCn1c(=O)c2c(ncn2C)n(C)c1=O | inactive
37 | NC(N)=Nc1nc(CSCC/C(N)=N/S(N)(=O)=O)cs1 | inactive
38 | CCN(CC)C(=O)c1ccc(O)c(OC)c1 | inactive
39 | CCN(CC)CCOC(=O)c1ccc(N)cc1 | inactive
40 | O=C(CCCCCCC(=O)Nc1ccccc1)NO | inactive

From PubChem BioAssay (NCATS)
